ChEMBL document CHEMBL1961873, “Compounds: GSK PKIS; Assays: Nanosyn kinase panel” (2012)

Key:
[1] = target: CDK3/Cyclin E (Homo sapiens) (UniProt P24864+Q00526); settings: at 1 µM;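 further: each figure is a mean percent inhibition of the CDK3/cyclin E complex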
[2] = target: Cyclin-dependent kinase 4 (Homo sapiens) (UniProt P11802); settings: at 0.1 µM
[3] = target: Cyclin-dependent kinase 4 (Homo sapiens) (UniProt P11802); settings: at 1 µM
[4] = target: Cyclin-dependent kinase 5 (Homo sapiens) (UniProt Q00535); settings: at 0.1 µM
Chain of Cyclin-dependent kinase 5 (Homo sapiens) (Q00535 whole entry, looked up): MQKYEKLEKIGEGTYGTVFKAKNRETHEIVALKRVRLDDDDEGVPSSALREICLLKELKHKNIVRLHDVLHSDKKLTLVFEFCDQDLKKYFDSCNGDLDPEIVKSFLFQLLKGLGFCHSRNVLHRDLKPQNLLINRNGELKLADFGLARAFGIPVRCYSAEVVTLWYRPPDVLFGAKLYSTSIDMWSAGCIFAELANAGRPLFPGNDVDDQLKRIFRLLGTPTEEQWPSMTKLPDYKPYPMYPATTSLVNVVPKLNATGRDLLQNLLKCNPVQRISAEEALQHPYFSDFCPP

[5] = target: Cyclin-dependent kinase 5 (Homo sapiens) (UniProt Q00535); settings: at 1 µM
[6] = target: Cyclin-dependent kinase 6 (Homo sapiens) (UniProt Q00534); settings: at 0.1 µM
Chain of Cyclin-dependent kinase 6 (Homo sapiens) (Q00534 whole entry): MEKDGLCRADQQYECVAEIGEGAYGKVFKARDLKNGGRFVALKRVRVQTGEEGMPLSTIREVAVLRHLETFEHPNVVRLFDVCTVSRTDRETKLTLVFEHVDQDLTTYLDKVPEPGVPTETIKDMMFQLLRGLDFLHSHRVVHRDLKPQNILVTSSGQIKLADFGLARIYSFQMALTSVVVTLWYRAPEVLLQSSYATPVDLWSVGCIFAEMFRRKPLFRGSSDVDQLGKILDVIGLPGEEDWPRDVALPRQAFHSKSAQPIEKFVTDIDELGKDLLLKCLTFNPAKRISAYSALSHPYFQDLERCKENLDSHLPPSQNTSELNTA

[7] = target: Cyclin-dependent kinase 6 (Homo sapiens) (UniProt Q00534); settings: at 1 µM
[8] = target: Dual specificity protein kinase CLK2 (Homo sapiens) (UniProt P49760); settings: at 0.1 µM
Chain of Dual specificity protein kinase CLK2 (Homo sapiens) (P49760 whole entry, looked up): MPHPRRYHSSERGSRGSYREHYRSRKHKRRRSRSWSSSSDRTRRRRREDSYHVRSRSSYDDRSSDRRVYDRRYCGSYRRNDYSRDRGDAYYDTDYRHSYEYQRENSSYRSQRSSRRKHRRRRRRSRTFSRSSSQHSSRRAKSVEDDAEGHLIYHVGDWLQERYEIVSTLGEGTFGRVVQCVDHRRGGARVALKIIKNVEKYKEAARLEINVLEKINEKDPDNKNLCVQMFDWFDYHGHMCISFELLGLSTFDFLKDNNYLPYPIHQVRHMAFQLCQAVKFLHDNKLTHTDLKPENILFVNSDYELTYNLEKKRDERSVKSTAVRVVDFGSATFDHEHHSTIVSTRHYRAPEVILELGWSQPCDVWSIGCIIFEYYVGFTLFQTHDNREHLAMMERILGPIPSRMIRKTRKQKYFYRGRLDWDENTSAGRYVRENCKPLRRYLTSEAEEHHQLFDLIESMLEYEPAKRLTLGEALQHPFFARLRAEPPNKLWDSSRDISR

[9] = target: Dual specificity protein kinase CLK2 (Homo sapiens) (UniProt P49760); settings: at 1 µM
[10] = target: Dual specificity protein kinase CLK3 (Homo sapiens) (UniProt P49761); settings: at 0.1 µM
Chain of Dual specificity protein kinase CLK3 (Homo sapiens) (P49761 whole entry, looked up): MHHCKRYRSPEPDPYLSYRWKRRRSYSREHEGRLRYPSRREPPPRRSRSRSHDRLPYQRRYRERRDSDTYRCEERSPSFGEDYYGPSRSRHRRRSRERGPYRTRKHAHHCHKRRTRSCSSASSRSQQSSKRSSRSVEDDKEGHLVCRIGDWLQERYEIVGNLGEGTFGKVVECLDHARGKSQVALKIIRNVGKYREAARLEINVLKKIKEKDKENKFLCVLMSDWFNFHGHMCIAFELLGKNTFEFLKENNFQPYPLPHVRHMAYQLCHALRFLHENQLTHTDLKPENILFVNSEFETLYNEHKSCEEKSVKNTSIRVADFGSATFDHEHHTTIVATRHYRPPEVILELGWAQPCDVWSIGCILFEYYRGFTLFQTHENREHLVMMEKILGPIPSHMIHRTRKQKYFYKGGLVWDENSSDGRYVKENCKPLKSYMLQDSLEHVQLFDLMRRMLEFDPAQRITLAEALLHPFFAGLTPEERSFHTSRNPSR

[11] = target: Dual specificity protein kinase CLK3 (Homo sapiens) (UniProt P49761); settings: at 1 µM
[12] = target: Dual specificity tyrosine-phosphorylation-regulated kinase 1A (Homo sapiens) (UniProt Q13627); settings: at 0.1 µM
[13] = target: Dual specificity tyrosine-phosphorylation-regulated kinase 1A (Homo sapiens) (UniProt Q13627); settings: at 1 µM
[14] = target: Dual specificity tyrosine-phosphorylation-regulated kinase 1B (Homo sapiens) (UniProt Q9Y463); settings: at 0.1 µM
Chain of Dual specificity tyrosine-phosphorylation-regulated kinase 1B (Homo sapiens) (Q9Y463 whole entry, looked up): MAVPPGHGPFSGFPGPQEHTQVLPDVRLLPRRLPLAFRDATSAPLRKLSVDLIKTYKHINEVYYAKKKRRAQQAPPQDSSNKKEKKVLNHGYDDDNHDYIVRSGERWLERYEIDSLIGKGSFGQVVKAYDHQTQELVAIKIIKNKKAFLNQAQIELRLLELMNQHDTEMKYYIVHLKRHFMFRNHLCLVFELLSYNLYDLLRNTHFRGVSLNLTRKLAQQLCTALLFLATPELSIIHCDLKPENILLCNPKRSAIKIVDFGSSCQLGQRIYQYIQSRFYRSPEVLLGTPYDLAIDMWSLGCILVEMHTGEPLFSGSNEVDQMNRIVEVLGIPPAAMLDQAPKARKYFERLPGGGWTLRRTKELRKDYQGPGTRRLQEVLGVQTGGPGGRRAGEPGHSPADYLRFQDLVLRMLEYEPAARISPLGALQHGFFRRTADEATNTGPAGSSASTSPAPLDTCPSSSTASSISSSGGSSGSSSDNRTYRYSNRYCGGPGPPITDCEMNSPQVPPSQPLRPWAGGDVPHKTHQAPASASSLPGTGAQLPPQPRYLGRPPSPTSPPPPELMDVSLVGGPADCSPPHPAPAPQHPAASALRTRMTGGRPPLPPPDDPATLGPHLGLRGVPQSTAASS

[15] = target: Dual specificity tyrosine-phosphorylation-regulated kinase 1B (Homo sapiens) (UniProt Q9Y463); settings: at 1 µM
[16] = target: T1, Dual specificity tyrosine-phosphorylation-regulated kinase 2 (Homo sapiens) (UniProt Q92630); settings: at 0.1 µM
T1 sequence (whole entry): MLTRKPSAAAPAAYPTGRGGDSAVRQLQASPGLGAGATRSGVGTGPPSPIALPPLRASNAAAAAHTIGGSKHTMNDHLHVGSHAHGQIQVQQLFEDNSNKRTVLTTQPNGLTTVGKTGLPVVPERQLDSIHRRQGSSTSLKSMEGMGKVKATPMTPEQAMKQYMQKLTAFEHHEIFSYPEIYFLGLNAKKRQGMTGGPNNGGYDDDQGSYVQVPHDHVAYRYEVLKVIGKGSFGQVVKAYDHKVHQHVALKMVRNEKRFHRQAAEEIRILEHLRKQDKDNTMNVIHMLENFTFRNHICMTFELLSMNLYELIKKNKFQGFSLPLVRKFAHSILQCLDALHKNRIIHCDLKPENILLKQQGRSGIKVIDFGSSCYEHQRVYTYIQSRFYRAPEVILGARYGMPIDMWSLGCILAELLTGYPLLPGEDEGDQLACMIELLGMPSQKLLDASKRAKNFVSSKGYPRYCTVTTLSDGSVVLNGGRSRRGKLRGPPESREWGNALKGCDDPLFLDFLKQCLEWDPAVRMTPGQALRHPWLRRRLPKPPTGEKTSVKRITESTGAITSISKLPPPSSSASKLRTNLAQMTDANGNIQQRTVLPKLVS

[17] = target: T1, Dual specificity tyrosine-phosphorylation-regulated kinase 2 (Homo sapiens); settings: at 1 µM
[18] = target: Glycogen synthase kinase-3 alpha (Homo sapiens) (UniProt P49840); settings: at 0.1 µM
Chain of Glycogen synthase kinase-3 alpha (Homo sapiens) (P49840 2-483 limits assumed): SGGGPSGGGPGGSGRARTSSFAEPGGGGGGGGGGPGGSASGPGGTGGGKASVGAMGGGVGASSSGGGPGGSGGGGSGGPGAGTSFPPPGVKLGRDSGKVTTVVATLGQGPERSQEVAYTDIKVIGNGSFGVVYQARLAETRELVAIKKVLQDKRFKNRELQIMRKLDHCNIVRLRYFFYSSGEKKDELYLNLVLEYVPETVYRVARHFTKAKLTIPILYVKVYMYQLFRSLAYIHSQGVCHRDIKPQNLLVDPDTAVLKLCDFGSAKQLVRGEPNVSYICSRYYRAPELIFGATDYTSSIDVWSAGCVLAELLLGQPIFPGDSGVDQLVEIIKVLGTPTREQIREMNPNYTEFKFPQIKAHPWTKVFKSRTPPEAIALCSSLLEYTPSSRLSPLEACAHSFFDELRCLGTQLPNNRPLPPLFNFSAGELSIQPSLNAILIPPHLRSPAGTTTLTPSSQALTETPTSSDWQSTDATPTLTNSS

[19] = target: Glycogen synthase kinase-3 alpha (Homo sapiens) (UniProt P49840); settings: at 1 µM
[20] = target: Glycogen synthase kinase-3 beta (Homo sapiens) (UniProt P49841); settings: at 0.1 µM;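 further: values are mean percent inhibition of GSK3B activity, from the GSK Published Kinase Inhibitor Set (PKIS) screening dataset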
Chain of Glycogen synthase kinase-3 beta (Homo sapiens) (P49841 whole entry, looked up): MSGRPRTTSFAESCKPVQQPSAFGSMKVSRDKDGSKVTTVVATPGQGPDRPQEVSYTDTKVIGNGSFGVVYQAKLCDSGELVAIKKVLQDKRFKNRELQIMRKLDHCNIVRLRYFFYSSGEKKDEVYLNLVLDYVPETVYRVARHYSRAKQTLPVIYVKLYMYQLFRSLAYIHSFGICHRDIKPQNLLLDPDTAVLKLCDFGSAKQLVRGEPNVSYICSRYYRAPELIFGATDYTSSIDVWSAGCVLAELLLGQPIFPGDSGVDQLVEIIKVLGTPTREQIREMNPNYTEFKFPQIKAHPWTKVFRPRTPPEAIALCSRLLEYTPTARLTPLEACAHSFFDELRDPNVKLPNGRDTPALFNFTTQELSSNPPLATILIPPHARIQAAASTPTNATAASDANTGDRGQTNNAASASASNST

Chain of Cyclin-dependent kinase 4 (Homo sapiens) (P11802 whole entry): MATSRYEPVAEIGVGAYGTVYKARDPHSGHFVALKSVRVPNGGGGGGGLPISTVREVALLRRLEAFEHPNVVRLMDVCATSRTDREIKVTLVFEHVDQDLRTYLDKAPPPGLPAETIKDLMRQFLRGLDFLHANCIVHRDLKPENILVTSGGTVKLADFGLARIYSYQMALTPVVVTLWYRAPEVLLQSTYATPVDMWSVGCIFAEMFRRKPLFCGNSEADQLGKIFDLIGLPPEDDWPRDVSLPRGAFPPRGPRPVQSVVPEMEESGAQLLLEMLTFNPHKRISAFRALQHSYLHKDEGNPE
Chain of CDK3/Cyclin E (Homo sapiens) (P24864 whole entry, looked up): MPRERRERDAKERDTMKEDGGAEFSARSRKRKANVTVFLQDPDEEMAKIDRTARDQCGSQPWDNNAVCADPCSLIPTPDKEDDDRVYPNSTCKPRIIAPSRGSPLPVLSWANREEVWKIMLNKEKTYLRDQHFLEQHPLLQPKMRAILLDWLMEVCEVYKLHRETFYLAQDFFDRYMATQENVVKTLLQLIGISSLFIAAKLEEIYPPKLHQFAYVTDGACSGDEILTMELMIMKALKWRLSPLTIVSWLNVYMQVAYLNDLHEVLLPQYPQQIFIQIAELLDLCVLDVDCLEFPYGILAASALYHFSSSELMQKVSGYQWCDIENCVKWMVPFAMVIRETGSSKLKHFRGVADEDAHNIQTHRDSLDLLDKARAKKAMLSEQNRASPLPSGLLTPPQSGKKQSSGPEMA
Chain of CDK3/Cyclin E (Homo sapiens) (Q00526 whole entry, looked up): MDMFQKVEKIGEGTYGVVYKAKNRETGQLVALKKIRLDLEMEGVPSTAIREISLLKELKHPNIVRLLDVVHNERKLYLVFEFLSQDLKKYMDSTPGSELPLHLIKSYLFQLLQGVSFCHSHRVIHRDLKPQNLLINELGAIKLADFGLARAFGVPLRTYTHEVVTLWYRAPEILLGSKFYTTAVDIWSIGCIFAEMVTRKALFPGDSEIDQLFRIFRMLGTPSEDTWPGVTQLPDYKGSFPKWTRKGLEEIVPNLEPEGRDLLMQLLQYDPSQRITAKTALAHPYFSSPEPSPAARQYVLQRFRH

Compound | inhibition [1] [%] | inhibition [2] [%] | inhibition [3] [%] | inhibition [4] [%] | inhibition [5] [%] | inhibition [6] [%] | inhibition [7] [%] | inhibition [8] [%] | inhibition [9] [%] | inhibition [10] [%] | inhibition [11] [%] | inhibition [12] [%] | inhibition [13] [%] | inhibition [14] [%] | inhibition [15] [%] | inhibition [16] [%] | inhibition [17] [%] | inhibition [18] [%] | inhibition [19] [%] | inhibition [20] [%]
CCn1c(-c2nonc2N)nc2c(C#CC(C)(C)O)ncc(OCC3CCNCC3)c21 | 1.62 | -1.61 | 3.91 | 1.05 | 5.69 | -0.95 | 4.82 | 5.25 | 29.4 | -2.14 | -1.7 | -3.13 | 1.2 | -4.04 | -0.01 | 1.35 | 1.98 | 12.9 | 53.9 | 11.9
NS(=O)(=O)c1ccc(-c2ccc3c(NC(=O)C4CC4)n[nH]c3c2)cc1 | 5.48 | 3.11 | 6.7 | 2.07 | 4.41 | 13.7 | 46.3 | 1.09 | -0.2 | 0.84 | 2.75 | 2.37 | 5.69 | 0.86 | 3.29 | 1.63 | 3.47 | 5.27 | 8.87 | 4.15
COc1cccc(-n2ncc3c(N/N=C/c4ccncc4)ncnc32)c1 | 49.4 | 16.5 | 52.6 | 39.7 | 78.8 | 15.4 | 51.1 | 4.97 | 35 | 4.27 | 19.3 | 28.7 | 72.3 | 16.2 | 53.9 | 14.2 | 58.9 | 85.7 | 90 | 83.4
NS(=O)(=O)c1ccc(N/C=C2\C(=O)Nc3ccc4ncsc4c32)cc1 | 94.7 | 30.7 | 64.6 | 60.7 | 72.8 | 36.8 | 69 | 11.6 | 64.1 | 1.81 | 9.47 | 21.7 | 74.4 | 9.26 | 44.9 | 6.51 | 29 | 25.2 | 62.8 | 26.1
COc1cc2c(cc1Nc1nc(Nc3ccsc3C(N)=O)c3cc[nH]c3n1)N(C(=O)CN(C)C)CCC2 | -1.3 | 3.79 | 5.67 | 0.94 | -0.24 | 5.85 | 6.19 | 15.6 | 72 | 1.22 | 2.92 | -1.83 | 0.58 | -0.31 | 4.64 | -0.67 | -2.75 | 1.22 | 0.89 | 1.05
CCn1c(-c2nonc2N)nc2c(C#CC(C)(C)O)nc(O[C@@H](CN)c3ccccc3)cc21 | -0.03 | 1.37 | 4.92 | 2.41 | 4.69 | -4.5 | 3.24 | 10.2 | 56.3 | -1.43 | 1.71 | 1.79 | 7.95 | 2.3 | 9.96 | -1.27 | 0.08 | 52.7 | 86.1 | 53.4
COc1cccc(COc2cc(-n3cnc4ccccc43)sc2C(N)=O)c1 | -2.65 | 0.26 | 1.36 | -0.51 | -0.16 | -4.03 | -1 | 0.48 | 1.3 | -0.79 | -0.91 | 0.34 | -0.09 | -0.5 | -2.7 | -0.21 | -2.08 | 1.06 | 3.48 | 0.09
Fc1ccc(-c2ncn(C3CCNCC3)c2-c2ccnc(Oc3ccccc3)n2)cc1 | -2.25 | -3.54 | -2.32 | -3.32 | -2.14 | -6.2 | -4.11 | 0.8 | -0.83 | -3.78 | -4.71 | -2.73 | -2.33 | -4.97 | -5.21 | 1.43 | 0.78 | -1.47 | -2.08 | -2.46
NC(=O)c1sc(-n2cnc3cc(C(F)(F)F)ccc32)cc1OCc1ccccc1Br | -2.44 | 1.17 | 2.92 | 0.88 | 2.08 | -0.56 | -1.42 | 0.89 | 0.1 | -0.27 | -0.53 | -0.2 | 1.95 | -0.04 | 0.72 | 1.75 | 0.34 | 1.61 | 2.55 | 1.16
Nc1nonc1-c1nc2cnccc2n1C1CCCCC1 | 11.3 | 0.8 | 5.81 | 5 | 18 | -5.33 | 1.64 | 3.99 | 39.2 | -0.8 | 2.98 | 34.3 | 78 | 23.4 | 71.2 | -2.75 | -0.12 | 66.1 | 90.8 | 62.5
COc1cc(C=NNc2ncnc3c2cnn3Cc2ccccc2)ccc1O | 2.73 | 0.2 | 5.23 | 2.79 | 16.2 | – | -0.46 | -0.27 | 3.62 | 0.25 | 9.8 | 3.11 | 9.48 | 3.37 | 8.92 | -4.67 | -1.79 | 5.54 | 19.6 | 5.36
CCn1c(-c2nonc2N)nc2c(C#CC(C)(C)O)ncc(OC[C@@H]3CCCN3)c21 | -4.39 | 0.04 | 1.01 | -0.13 | -0.81 | -2.82 | -5.08 | 1.88 | 9.59 | 0.26 | -0.53 | -0.49 | -0.73 | -2.29 | -1.07 | 0.4 | -2.07 | 9.78 | 44.4 | 9.2
CCn1c(-c2nonc2N)nc2c(C#CCN)ncc(OCCCN)c21 | 2.11 | -2.32 | -2.14 | 1.95 | 1.6 | 0.56 | -5.81 | 1.13 | 0.74 | -0.24 | -1.34 | 1.67 | 4.43 | 5.17 | 7.49 | -2.75 | -1.66 | 0.52 | 9.28 | 3.41
Cc1cc(-c2ccco2)cc(C)c1/C=C/c1cncc(-c2nn[nH]n2)c1 | -1.27 | 0.48 | 2.4 | 0.53 | 1.53 | -2.45 | -0.96 | -1.47 | -2.94 | 0.27 | 0.08 | -0.27 | 2.81 | -0.75 | 0.15 | -0.1 | -1.43 | 0.36 | 0.72 | 0.5
